# The supplement of paper PMC6555819
# Tests used:
# Assay in all cases: PBM binding z-score (relative to random genomic background probes); higher = stronger binding; sequences stand for … in GC…GCGATTGACAGCGTAGAATGAAGG
# [1] = tested on: FXR:RXRa (NR concentration 270 nM, RXRa partner concentration 90 nM)
# How it was run: (§1)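 On custom Agilent 4×180K arrays, double-stranded probes with 34-nt variable regions carried direct-repeat seeds, single-nucleotide variants, half-site ablations or random human genomic background. Ligand-free nuclear receptor dimers were applied for 1 h, and binding was read with antibodies against each partner (one per run). Binding z-scores come from regression-normalized fluorescence, with the random background probes as reference.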
# [2] = tested on: LXRa:RXRa (NR concentration 270 nM, RXRa partner concentration 90 nM)
# How it was run: as §1
# [3] = tested on: LXRa homodimer (NR concentration 270 nM)
# How it was run: as §1
# [4] = tested on: LXRb:RXRa (NR concentration 270 nM, RXRa partner concentration 90 nM)
# How it was run: as §1
# [5] = tested on: LXRb homodimer (NR concentration 270 nM)
# How it was run: as §1
# [6] = tested on: PPARa:RXRa (NR concentration 270 nM, RXRa partner concentration 90 nM)
# How it was run: as §1
# [7] = tested on: PPARg:RXRa (NR concentration 180 nM, RXRa partner concentration 90 nM)
# How it was run: as §1
# [8] = tested on: PPARg:RXRa 270nM:90nM, anti-RXR (NR concentration 270 nM, RXRa partner concentration 90 nM)
# How it was run: as §1
# [9] = tested on: PPARg:RXRa 30nM:10nM, anti-RXR (NR concentration 30 nM, RXRa partner concentration 10 nM)
# How it was run: as §1
# [10] = tested on: PPARg:RXRa 90nM:30nM, anti-RXR (NR concentration 90 nM, RXRa partner concentration 30 nM)
# How it was run: as §1
# [11] = tested on: PPARg:RXRa DBDmut IVT, anti-RXR (DBD mutation: RXRa K156A/R161A, NR concentration 270 nM, RXRa partner concentration 90 nM)
# How it was run: as §1
# [12] = tested on: PPARg:RXRa IVT, anti-PPARg (NR concentration 270 nM, RXRa partner concentration 90 nM)
# How it was run: as §1
# [13] = tested on: PPARg DBDmut:RXRa IVT, anti-PPARg (DBD mutation: PPARg1 K132A/R137A, NR concentration 270 nM, RXRa partner concentration 90 nM)
# How it was run: as §1
# [14] = tested on: PPARg DBDmut IVT, anti-PPARg (DBD mutation: PPARg1 K132A/R137A, NR concentration 270 nM)
# How it was run: as §1
# [15] = tested on: PPARg homodimer (NR concentration 180 nM)
# How it was run: as §1
# [16] = tested on: PXR:RXRa (NR concentration 270 nM, RXRa partner concentration 90 nM)
# How it was run: as §1
# [17] = tested on: PXR homodimer (NR concentration 270 nM)
# How it was run: as §1
# [18] = tested on: RARa:RXR (NR concentration 270 nM, RXRa partner concentration 90 nM)
# How it was run: as §1
# [19] = tested on: RARa homodimer (NR concentration 270 nM)
# How it was run: as §1
# [20] = tested on: RARb:RXRa (NR concentration 270 nM, RXRa partner concentration 90 nM)
# How it was run: as §1
Sequence,PBM binding z-score [1],PBM binding z-score [2],PBM binding z-score [3],PBM binding z-score [4],PBM binding z-score [5],PBM binding z-score [6],PBM binding z-score [7],PBM binding z-score [8],PBM binding z-score [9],PBM binding z-score [10],PBM binding z-score [11],PBM binding z-score [12],PBM binding z-score [13],PBM binding z-score [14],PBM binding z-score [15],PBM binding z-score [16],PBM binding z-score [17],PBM binding z-score [18],PBM binding z-score [19],PBM binding z-score [20]
ATATGTAGGTTACCTCCGGGTCATTCAGGCTATG,2.86,5.14,1.84,3.15,0.804,4.5,5.68,4.82,2.2,4.09,7.18,6.7,1.67,1.41,1.74,3.67,1.8,3.75,0.561,2.51
TCGAGTAGGTTACCAATGGGGCATTCGGCTTTCT,-0.107,1.22,-0.464,0.357,-0.96,0.808,0.00688,0.931,0.855,0.717,3.25,2.7,-1.22,-1.07,0.209,-0.187,-0.566,0.111,-1.05,0.768
CCTTACGGATCACTCCAGGTTATAGCATCGGAGT,0.957,3.48,1.36,0.889,0.62,0.155,0.486,-0.0175,-0.194,-0.283,0.299,0.0369,0.0149,0.787,1,0.823,0.761,0.748,1.26,0.105
ATCGAAAGGTCGACGAGGTGAGTAGACACCGTTT,4.89,3.41,-0.158,2.75,0.205,4.45,3.11,3.63,1.22,2.45,0.417,2.09,0.633,0.273,1.49,2.93,0.455,3.91,0.813,3.89
CGTCCTAGGTCAGAGAGGTCAGTGAATGCCGAGT,3.96,3.93,2.32,3.09,-0.0595,3.75,2.04,3.12,0.277,1.95,2.86,3.03,-0.901,-1.15,5.14,4.85,8.52,4.68,2.45,4.4
CGAACTAGGTCATTGACAGGACAGTGATTAGTAA,4.44,3.04,0.786,2,-0.0597,4.69,7.36,6.17,3.71,6.08,8.18,8.17,4.22,2.86,1.7,1.91,0.608,2.36,0.564,3.62
ATCGAAAGGTCTAGGTGAGTATAGAGAAAGGGAA,0.504,0.836,0.254,0.163,0.443,0.539,0.509,0.366,0.34,0.331,0.689,1.37,0.807,0.731,0.408,0.216,0.272,0.406,0.837,1.71
CCAGACTGGTGAAAGGTAACTCAGTCTGGTACGC,-0.45,-0.241,-0.759,-0.0625,-0.842,1.46,2.67,3.83,1.66,3.26,0.00689,0.829,-0.709,-0.951,0.201,-0.0709,-0.492,0.039,-0.414,0.363
CAAATTAGGTCACAGAGGTCAAAGTCCGTGCGTA,7.48,6.57,7.83,6.26,2.94,6.44,9.76,8.05,6.42,8.29,8.01,8.49,2.82,1.45,5.32,6.74,11.4,7.4,3.41,5.27
TCATATAGGAAAAAGGTGAAAGTCGGTGTGGTAA,1.37,1.47,-0.216,1.38,-0.0192,2.87,3.05,5.37,5.19,5.73,2.92,1.79,1.1,0.104,1.49,0.859,0.327,1.63,1.43,1.57
GGAACGAGGGCAAAGTTGATGGCATCTGTCGACG,1.36,1.13,-0.0159,0.949,-0.264,4.09,6.37,6.89,5.45,6.81,4.48,4.33,0.423,0.295,0.411,1.39,0.213,1.59,-0.52,2.48
TCGCCTAGGTCAGATCGGGCCAGTATACGCTATA,1.75,1.2,-0.481,0.65,-0.762,1.71,0.474,1.19,1.68,1.28,1.92,1.11,-0.622,-0.724,-0.2,1.23,-0.531,1.05,-0.742,3.12
CCGACTGGGGTATAAGGTTACCATAAGCCAGCCC,0.283,1.57,-0.00996,0.982,-0.761,1.69,1.79,2.38,0.774,2.06,1.17,1.24,-0.919,-1.39,0.667,0.301,-0.29,1.24,0.0701,0.726
